# DT40 TDP1 no CPT: qHTS for Inhibitors of human tyrosyl-DNA phosphodiesterase 1 (TDP1): qHTS in cells in absence of CPT; DT40 Tdp1-/- hTDP1 cells, no CPT, ATP luminescence, 48 h; Potency, µM (titrated, usually from 46.2 µM), for inactives: at the top dose activity change, negative = growth inhibition, actives largely listed as inhibitors; 420,000 tested, 15% active; AID 686978, 2013; note: potency is the fitted concentration of half-maximal effect; nearly all actives have a fitted effect of over 55% in size
#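 Compound effects on proliferation are scored in DT40 Tdp1-/-;hTDP1 cells in the absence of CPT. ATP levels (CellTiter-Glo luminescence) are recorded after a ≥48 hr, 37 °C incubation.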
# DT40 TDP1 CPT: growth inhibition of DT40 Tdp1-/-;hTDP1 cells with camptothecin (screen for TDP1 inhibitors); chicken DT40 Tdp1-/-;hTDP1 cells + 20 nM CPT, ATP luminescence, 48 h; Potency, µM (titrated, usually from 46.2 µM), inactives show top-dose activity change, negative = growth inhibition, hits mostly inhibitors; 420,000 tested, 12% active; note: potency is the fitted concentration of half-maximal effect; nearly all actives have a fitted effect of over 55% in size
#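 Chicken DT40 Tdp1-/- cells stably complemented with human TDP1 were seeded at 400 cells/well in medium containing 20 nM camptothecin, exposed to pin-transferred compounds, and grown at 37 °C for at least 48 hr. Viability was read as ATP luminescence.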
# ELG1 DNA repair: blocks ELG1-dependent DNA repair in HEK293T cells. HEK293T ELG1-luciferase reporter, luminescence, 16 h; DNA damage induced by 5-fluorouridine. Potency, µM (doses to about 46.1 µM), inactives show at the highest dose activity change, negative = inhibition, most hits filed as inhibitors. 330,000 tested, 2.3% active; note: potency is the fitted concentration of half-maximal effect; nearly all actives have a fitted effect of over 55% in size
#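 Luminescence from the luciferase reporter, measured 30 min after ONE-Glo reagent at room temperature, was the read-out. Beforehand, 2,000 cells per well were exposed for 16 hr at 37 °C to 5-fluorouridine together with compound or vehicle.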
# IL1B secr inh: inflammasome signaling inhibition, IL-1 beta readout | THP-1 LPS/ATP IL-1B secretion, AlphaLISA, 16 h; active compounds read low | activity change, % at 57.5 µM | 360,000 tested, 4.7% active; in the data active = activity change below about -50%; inconclusive = mostly about -30% to -49%
#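 THP-1 cells pretreated 1 hr with compounds (up to 57.5 uM final), then stimulated with LPS (250 ng/mL final) plus ATP (1.25 mM final); secreted IL-1B measured by AlphaLISA after 16 hr, decreased signal indicating inhibition.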
# HT1080 IDH1KD tx: kills HT-1080 cells with IDH1 knockdown; HT-1080 IDH1 knockdown viability, ATP luminescence, 48 h; Potency, µM (doses to about 46.1 µM), inactives show top-dose activity, negative = toxicity, hits mostly cytotoxic; 360,000 tested, 2% active; AID 686971;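 note: potency is the fitted concentration of half-maximal effect; 0% = DMSO wells and -100% = cell-free medium wells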
#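 Luminescent ATP read-out (CellTiter-Glo, 10 min at room temperature) after 48 h compound exposure at 37 °C gave viability of IDH1-knockdown HT-1080 cells. Activity was normalised to DMSO and cell-free wells, then fitted as concentration-response curves.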
# HT1080-NT tox: kills 2HG-producing HT-1080-NT fibrosarcoma cells; AID 686970; Potency, µM (top dose mostly 46.1 µM), inactives show top-dose activity, negative = less viability, most hits filed as cytotoxic; 360,000 tested, 1.6% active; HT-1080-NT fibrosarcoma viability, CellTiter-Glo ATP luminescence, 48 h;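 note: NT is the 2HG producing partner of a matched IDH1 knockdown line; potency is the fitted concentration of half-maximal effect; 0% = DMSO-treated cells and -100% = media-only wells without cells; nearly all actives have a fitted effect of over 55% in size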
#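 HT-1080-NT; 750 cells/well; 5% FBS RPMI; 48 h compound, 37 degrees C; CellTiter-Glo luminescence; curve fitting and curve-class assignment.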
# Starred values were filed as active, the others as inactive; ? = inconclusive; nt = no result given; [ ] = dose if it differs, or a comment. Sampled rows, rich in hits. Any-hit rate of the full collection: about 19%. Unless noted, calls come from the whole dose curve; as a rule, active = well fitted curve in the direction sought with a large enough effect; inconclusive = small, poorly fitted or top-dose-only effect, or another doubt; inactive = no such curve, though single readings can be large; an effect the other way counts as inactive or inconclusive. Unless noted, % is set by controls: 0 for no effect and ±100 for the full control effect.
SMILES,DT40 TDP1 no CPT,DT40 TDP1 CPT,ELG1 DNA repair,IL1B secr inh,HT1080 IDH1KD tx,HT1080-NT tox
COc1ccc(N2C(=O)CC(Sc3nc(C)cc(C)c3C#N)C2=O)cc1 (stereo not drawn),-17%,-2%,?,1,-25%,-2%
Cn1c(=O)n(C)c2cc([N+](=O)[O-])c(N3CCN(C(=O)c4cccc(Cl)c4)CC3)cc21,18µM*,?,?,-6,-13%,0%
CCN1C(=O)C(CC(=O)Nc2ccc(OC)cc2)N(Cc2ccc(OC)c(OC)c2)C1=S (stereo not drawn),?,-13%,-8%,-12,-6%,-5%
COc1ccccc1C(=O)NCC(=O)Nc1ccccc1,-12%,?,15%,30,-2%,-1%
Cc1cc(C)cc(NC(=O)c2cc(S(=O)(=O)N3CCC(C)CC3)cn2C)c1,-18%,-14%,nt,nt,nt,nt
COc1ccc(N2CCN(C(=O)c3ccc(-c4nc(COc5ccccc5)c(C)o4)cc3)CC2)cc1,-12%,-17%,nt,nt,nt,nt
CCCN(CCC)C(=O)c1cc(S(=O)(=O)N2CCCCC2)c[nH]1,-18%,-30%,-3%,-11,-4%,-1%
CCc1ccc(NC(=O)c2cnc(N3CCN(c4ccccn4)CC3)c3ccccc23)cc1,6.5µM*,7.3µM*,?,-19,-11%,-1%
NNC(=O)c1cc2ccccc2cc1NS(=O)(=O)c1ccccc1,7%,3%,-2%,47,-22%,-25%
Cc1cc(C(=O)N=Nc2c(O)n(C(C)C)c3ccccc23)n[nH]1,18µM*,?,-24%,-7,1%,2%
Cc1ccc(NS(=O)(=O)c2ccc3nc(-c4ccccc4)[nH]c3c2)c(Br)c1,23µM*,15µM*,nt,nt,nt,nt
Cc1ccc(NC(=O)c2ccc(N/N=C/c3cccc(O)c3)c([N+](=O)[O-])c2)cc1,12µM*,9.2µM*,-24%,52,7.3µM*,7.3µM*
COc1ccc(OC)c(NC(=O)CSc2nc(N3CCOCC3)nc(N3CCOCC3)n2)c1,?,?,-19%,-13,4%,6%
COc1ccc(Cn2c(SCc3ccc(C(=O)NC4CCCC4)cc3)nc3cccnc32)cc1,18µM*,?,nt,nt,nt,nt
N/C(=N\NC(=O)c1cccs1)c1cc2cc(Cl)ccc2oc1=O,-5%,-24%,2%,?,-1%,-4%
COc1ccc(CNC(=O)CSc2nc(-c3ccc(OC)cc3)cc(C(F)(F)F)n2)cc1,-17%,-20%,nt,nt,nt,nt
CC(=O)c1cc(-c2nc3ccccc3n2C)n(C)c1,5%,2%,3%,-2,22%,28%
CN(C)S(=O)(=O)N1CCC(Oc2ccc(C(=O)N3C[C@H]4CC[C@H]3C4)cc2)CC1,21µM*,12µM*,13µM*,12,-18%,?
CCCc1sc(N/N=C/c2ccccn2)nc1-c1ccc(F)cc1,4.6µM*,4.6µM*,?,-100*,3.2µM*,2.8µM*
CN(CC(=O)Nc1ccc(Cl)cc1)C(=O)c1sccc1-c1ccccc1,?,21µM*,?,-13,-30%,2%[9.24 µM]
COc1ccc2c(c1)c(CC(=O)OC(C)C(=O)N(C)C)c(C)n2C(=O)c1ccc(Cl)cc1 (stereo not drawn),15µM*,21µM*,-15%,8,-2%,-4%
O=C(Nc1ccc([N+](=O)[O-])cc1)c1ccccc1,-15%,-2%,?,-1,1%,-1%
CCc1ccc(NC(=O)CC2C(=O)N(c3ccc(Cl)cc3)C(=O)N2Cc2ccco2)cc1 (stereo not drawn),?,21µM*,nt,nt,nt,nt
COc1ccc(C)cc1S(=O)(=O)N1CCN(C/C=C/c2ccccc2)CC1,15µM*,?,-8%,-2,-5%,-4%
N=c1c2c(ncn1CCCO)Oc1c(ccc3ccccc13)C2c1ccccc1 (stereo not drawn),?,?,3%,-28,-30%,?
